Screening results as filed in PubChem.
BoNT A protease = BoNT/A light chain protease inhibitors, primary screen, biochemical, flow cytometry, MLPCN library | Botulinum neurotoxin type A light chain protease (Clostridium botulinum A str. ATCC 3502) | multiplex microsphere protease substrate cleavage | inhibition, % at 10 µM | 360,000 tested, 0.17% active
Mtb FBA inh = Mtb FBA enzyme inhibitors, primary screen, biochemical, fluorescence, strain H37Rv; purified M. tuberculosis FBA, fluorescence read-out; inhibition, % at 1 µM; 360,000 tested, 2.3% active; AID 588726, 2011; in the data active = inhibition above about 27%
Anthrax LF inh2 = Bacillus anthracis LF protease inhibitors, primary screen, biochemical, multiplex microsphere, MLPCN library; 360,000 tested, 0.12% active; inhibition, % at 10 µM; multiplex microsphere protease cleavage assay
GDH-TPI inh = GDH-TPI coupling enzyme inhibitors, primary screen, artefact control for M. tuberculosis FBA inhibitor project, biochemical, absorbance, full deck; GDH-TPI coupled enzyme counterscreen, NADH absorbance; inhibition, % at 4.8 µM; 360,000 tested, 1.2% active; in the data active = inhibition above about 30%
BoNT-F LC inh = BoNT/F light chain protease inhibitors, primary screen, biochemical, flow cytometry, MLPCN library; Botulinum neurotoxin type F light chain protease (Clostridium botulinum); inhibition, % at 10 µM; 360,000 tested, 0.22% active; Multiplex microsphere protease cleavage assay; in the data active = inhibition above about 35%, passing the limit was not always enough
Bead autofluor = counter-screen for toxin protease inhibitors: compound fluorescence | fluorescence intensity (concentration not given with the values) | compound autofluorescence counterscreen, microsphere flow cytometry; active compounds read high | 360,000 tested, 3.1% active | AID 624483; in the data active = fluorescence intensity above about 16000
Hits are given with their value. Compounds with a hit are over-represented: about 6.7% of the library has one in this group of screens. Cut-off read from the data, not from the text of the source, unless noted: active = inhibition above about 30%; inconclusive = no clear call, values can overlap the other calls; inactive = below that.

Screening CC1(C)CC(=O)c2cc(OCC(=O)NCCCN3CCN(c4ccccc4F)CC3)ccc2O1 returned BoNT A protease inactive, Mtb FBA inh inactive, Anthrax LF inh2 inactive, GDH-TPI inh inactive, BoNT-F LC inh inactive and Bead autofluor inactive.
For Nc1ccc(-c2c3ccccc3nc3ccccc23)cc1 the results were BoNT A protease inactive, Mtb FBA inh inactive, Anthrax LF inh2 inactive, GDH-TPI inh inactive, BoNT-F LC inh inconclusive and Bead autofluor inactive.
O=C(CNS(=O)(=O)c1ccc(F)cc1)Nc1ccc(C(F)(F)F)cc1 was read as BoNT A protease inactive, Mtb FBA inh inactive, Anthrax LF inh2 inactive, GDH-TPI inh inactive, BoNT-F LC inh inactive and Bead autofluor 16544.
COC(=O)c1ccc2c(=O)[nH]c(COC(=O)c3cccc(S(=O)(=O)N4CCOCC4)c3)nc2c1 was read as BoNT A protease inactive, Mtb FBA inh inactive, Anthrax LF inh2 inactive, GDH-TPI inh inactive, BoNT-F LC inh inactive and Bead autofluor inactive.
Screening Cc1nn(-c2ccccc2)c(C)c1-c1cc(C(=O)N/N=C/c2ccc(O)cc2)[nH]n1 returned Mtb FBA inh inactive and GDH-TPI inh 44.
Screening Cc1occc1-c1nnc(SCC(=O)N2CCCCC2C)o1 (stereo not drawn) returned BoNT A protease inactive, Mtb FBA inh inactive, Anthrax LF inh2 inactive, GDH-TPI inh inactive, BoNT-F LC inh inactive and Bead autofluor inactive.
For Cc1cc(SCc2cccc(C(F)(F)F)c2)nc(=O)[nH]1 the results were BoNT A protease inactive, Mtb FBA inh inactive, Anthrax LF inh2 inactive, GDH-TPI inh inactive, BoNT-F LC inh inactive and Bead autofluor inactive.
Screening Cc1ccc(N(Cc2cc(=O)[nH]c3ccccc23)C(=O)c2ccco2)cc1 returned BoNT A protease inactive, Mtb FBA inh inactive, Anthrax LF inh2 inactive, GDH-TPI inh inactive, BoNT-F LC inh inactive and Bead autofluor 23679.
Screening CCCn1nnc(NCc2ccc(OCc3cccs3)c(OC)c2)n1 returned BoNT A protease inactive, Mtb FBA inh inactive, Anthrax LF inh2 inactive, GDH-TPI inh inactive, BoNT-F LC inh inactive and Bead autofluor 17112.
Screening COc1ccc(C(CNC(=O)COc2ccccc2C#N)N2CCOCC2)cc1 (stereo not drawn) returned BoNT A protease inactive, Mtb FBA inh inactive, Anthrax LF inh2 inactive, GDH-TPI inh inactive, BoNT-F LC inh inactive and Bead autofluor inactive.
For COc1cc(OC)c(C2CC(=O)N3CN(c4ccccc4)CSC3=C2C#N)cc1OC (stereo not drawn) the results were BoNT A protease inconclusive, Mtb FBA inh inactive, Anthrax LF inh2 inactive, GDH-TPI inh inactive, BoNT-F LC inh inactive and Bead autofluor 20460.
`Cc1onc(-c2ccccc2Cl)c1C(=O)Nc1ccc(-n2nncc2-c2ccco2)cc1` gave BoNT A protease inactive, Mtb FBA inh inactive, Anthrax LF inh2 inactive, GDH-TPI inh inactive, BoNT-F LC inh inactive and Bead autofluor inactive.
CN1/C(=C\C(=O)COC(=O)c2ccc(O)cc2)C(C)(C)c2ccccc21 was read as BoNT A protease inactive, Mtb FBA inh inactive, Anthrax LF inh2 inactive, GDH-TPI inh inactive, BoNT-F LC inh inactive and Bead autofluor inactive.
Screening Cc1cc(NC(=O)c2ccc(Cl)cc2)n(CCC#N)n1 returned BoNT A protease inactive, Mtb FBA inh inactive, Anthrax LF inh2 inactive, GDH-TPI inh inactive, BoNT-F LC inh inactive and Bead autofluor inactive.
Screening COc1ccc(-c2cc3ccccc3n2CC(O)CNCCO)cc1 (stereo not drawn) returned BoNT A protease inactive, Mtb FBA inh inactive, Anthrax LF inh2 inactive, GDH-TPI inh inactive, BoNT-F LC inh inactive and Bead autofluor inactive.
Cc1ccccc1NC(=O)c1cccc2nc3ccccc3nc12 was read as BoNT A protease inactive, Mtb FBA inh inactive, Anthrax LF inh2 inactive, GDH-TPI inh inactive, BoNT-F LC inh inactive and Bead autofluor inactive.
